Shown are actives, neighbours in structure and some others; about 3.7% of the full set was active somewhere.
BoNT F protease: BoNT/F light chain protease inhibitors, primary screen, biochemical, flow cytometry, MLPCN library; Botulinum neurotoxin type F light chain protease (Clostridium botulinum); Multiplex microsphere protease cleavage assay; inhibition, % at 10 µM; 360,000 tested, 0.22% active; AID 588497, 2011; in the data active = inhibition above about 35%, passing the limit was not always enough; inconclusive = no clear call, values can overlap the other calls; also: plate controls were buffer without enzyme for full effect and enzyme alone for no effect
Anthrax LF prot: Bacillus anthracis LF protease inhibitors, primary screen, biochemical, multiplex microsphere, MLPCN library | Lethal factor (Bacillus anthracis), P15917 | multiplex microsphere protease cleavage assay | inhibition, % at 10 µM | 360,000 tested, 0.12% active | AID 588501, 2011; also: plate controls were buffer without enzyme for full effect and enzyme alone for no effect
Target sequence (P15917 whole entry, looked up): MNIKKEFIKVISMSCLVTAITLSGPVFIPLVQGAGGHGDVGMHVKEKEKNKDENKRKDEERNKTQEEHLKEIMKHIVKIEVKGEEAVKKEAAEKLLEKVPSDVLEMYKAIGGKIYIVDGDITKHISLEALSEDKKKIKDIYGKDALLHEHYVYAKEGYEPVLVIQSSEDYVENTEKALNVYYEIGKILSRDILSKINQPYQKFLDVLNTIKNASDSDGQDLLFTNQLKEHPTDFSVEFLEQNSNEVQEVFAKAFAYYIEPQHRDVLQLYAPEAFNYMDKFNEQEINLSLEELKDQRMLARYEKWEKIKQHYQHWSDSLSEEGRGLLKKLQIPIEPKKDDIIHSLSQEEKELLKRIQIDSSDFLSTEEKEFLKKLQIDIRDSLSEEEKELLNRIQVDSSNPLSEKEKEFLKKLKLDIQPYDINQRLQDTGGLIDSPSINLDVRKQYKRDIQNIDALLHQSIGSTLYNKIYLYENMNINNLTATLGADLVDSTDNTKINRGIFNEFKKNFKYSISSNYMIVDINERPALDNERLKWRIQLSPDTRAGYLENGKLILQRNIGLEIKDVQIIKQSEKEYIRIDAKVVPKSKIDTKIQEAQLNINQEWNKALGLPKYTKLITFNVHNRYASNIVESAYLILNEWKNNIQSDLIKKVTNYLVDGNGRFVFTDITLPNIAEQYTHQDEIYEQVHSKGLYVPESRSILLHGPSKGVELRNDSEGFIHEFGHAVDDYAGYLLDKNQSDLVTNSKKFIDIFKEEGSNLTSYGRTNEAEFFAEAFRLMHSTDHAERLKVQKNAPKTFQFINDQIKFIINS
BoNT A protease: BoNT/A light chain protease inhibitors, primary screen, biochemical, flow cytometry, MLPCN library; multiplex microsphere protease substrate cleavage; Botulinum neurotoxin type A light chain protease (Clostridium botulinum A str. ATCC 3502); AID 588499, 2011; 360,000 tested, 0.17% active; inhibition, % at 10 µM; also: plate controls were buffer without enzyme for full effect and enzyme alone for no effect
MazEF act: activators of E. coli MazEF toxin-antitoxin RNase, primary screen, biochemical, fluorescence, uHTS | FAM/BHQ RNA-DNA oligo cleavage fluorescence, 5 h | 350,000 tested, 0.32% active | activation, % at 20 µM | Endoribonuclease toxin MazF (Escherichia coli (strain K12)), P0AE70; in the data active = activation above about 50%
Bead autofluor: flagged as autofluorescent in microsphere protease counterscreen; compound autofluorescence counterscreen, microsphere flow cytometry; stronger effect = higher value; fluorescence intensity (test concentration not listed); 360,000 tested, 3.1% active; AID 624483; in the data active = fluorescence intensity above about 16000; inconclusive = no clear call, values can overlap the other calls
The depositor's hits bear a star; ? = inconclusive; nt = no result shown. Rule as the data show it, unless noted: active = inhibition above about 30%; inconclusive = no clear call, values can overlap the other calls; inactive = below that.

SMILES | BoNT F protease | Anthrax LF prot | BoNT A protease | MazEF act | Bead autofluor
COc1ccc(C(CNC(=O)c2ccc(Cl)c(S(=O)(=O)N3CCCC3)c2)N2CCCC2)cc1 (stereo not given) | 26 | -2 | -10 | -8 | 30581*
Clc1ccc(Cc2nc(-c3cccnc3)no2)cc1 | 1 | -2 | 1 | -4 | 21733*
NNC(=O)C=C1CCN(c2ncc(C(F)(F)F)cc2Cl)CC1 | 2 | -8 | 2 | 1 | 20786*
CC(=O)c1ccc(N2CCN(C(=O)c3ccc(Cl)c(NC4=NC5CS(=O)(=O)CC5S4)c3)CC2)cc1 (stereo not given) | 2 | -1 | 0 | 4 | 5203
O=C(O)c1nc(N2CCCC2)ncc1Cl | 10 | -8 | 7 | 3 | 19947*
Cc1cc(NC(=O)CSc2nc3ccccc3cc2C#N)no1 | 0 | 0 | 0 | 55* | 5291
CCOC(=O)CSc1ncc(OC)c(Sc2ccc(Cl)cc2)n1 | 0 | -16 | ? | -10 | 21505*
OC[C@@H]1CN(CCN2CCOCC2)C[C@H](n2cnc3c(NCc4ccco4)ncnc32)O1 | -1 | -4 | 0 | nt | 3843
Cc1ccc(S(=O)(=O)Nc2cc(C(=O)O)ccc2N2CCCCC2)cc1 | 1 | -2 | -1 | -8 | 23478*
O=[N+]([O-])c1ccc(C(=Nc2cccc3ccccc23)N2CCOCC2)cc1 | -4 | -4 | -2 | 1 | 17545*
CC(C)=CCc1c(O)cc2c(c1O)C(=O)CC(c1ccccc1)O2 (stereo not given) | -1 | 0 | 0 | 16 | 5590
COc1ccc(C2C(C(=O)Nc3cccnc3)=C(C)Nc3nc(-c4cccs4)nn32)cc1OC (stereo not given) | 2 | -2 | 0 | 8 | 6093
CSc1ccc(C(=S)N2CCN(C(c3ccccc3)c3ccccc3)CC2)cc1 | -5 | -2 | -2 | -4 | 25174*
Oc1ccccc1N=Cc1c(O)ccc2oc3c(c12)CCCC3 | 1 | -10 | 1 | 12 | 4357
COc1cc(/C=C2/N=C(c3ccccc3F)OC2=O)cc(Cl)c1OS(C)(=O)=O | -3 | -6 | -1 | -1 | 20200*
O=C(CN1CCN(C(=O)c2ccco2)CC1)Nc1cc(S(=O)(=O)N2CCCC2)ccc1Cl | -12 | -2 | -1 | 6 | 4737
Cc1ccc(S(=O)(=O)N2CCC(C(=O)OCC(=O)N3CCCCC3C)CC2)cc1C (stereo not given) | 4 | -6 | -1 | 3 | 6391
COc1cc2c(cc1OC)C(=NO)CCCC2 | 6 | 0 | 0 | -2 | 4005
CCOC(=O)c1c(C)[nH]c(C)c1S(=O)(=O)N(C)CC(=O)NCc1cccc(Br)c1 | 6 | 3 | 2 | 1 | 5735
Cc1c(OCC(=O)NCC(O)c2ccccc2)ccc2c(-c3ccccc3)cc(=O)oc12 (stereo not given) | -4 | -4 | 0 | -5 | 4230
Clc1ccc(-c2nnc(-c3ccccc3Cl)o2)cc1 | -6 | -6 | -4 | -5 | 17061*
Cc1cc(C(=O)Nc2nc3c(s2)CCCC3)no1 | -2 | -7 | 0 | -7 | 23398*
CN1CCN(C(=O)c2ccc3c(=O)n(Cc4ccc(Cl)cc4)c(=S)[nH]c3c2)CC1 | -2 | -2 | -1 | -4 | 20632*
CC(C)c1ccc(NC(=O)C2(C)Cc3c(-c4ccc(C(N)=O)cc4)ccnc3O2)cc1 (stereo not given) | -9 | -10 | -1 | nt | 3770
O=C(CC1NCCNC1=O)Nc1ccccc1 (stereo not given) | -13 | 0 | 0 | 2 | 3761
SMILES | BoNT F protease | Anthrax LF prot | BoNT A protease | MazEF act | Bead autofluor
CCCCOc1ccc(C(=O)NCCCC(=O)N2CCCCC2)cc1 | -9 | -7 | -2 | -10 | 6659
COCCNC(=O)C1(C)CCCN(CCOc2ccc(Cl)cc2)C1 (stereo not given) | 4 | 6 | 0 | nt | 3487
O=C1N=C(N2CCOCC2)S/C1=C\c1cccs1 | -5 | -3 | -2 | 15 | 3255
O=C(c1ccccc1)c1nc2c(n1O)CCCCC2 | -3 | -3 | 0 | -4 | 4574
COc1ccc(C2OC(=O)CC2C(=O)NC2CCCCCC2)cc1OC (stereo not given) | -7 | -2 | -6 | -16 | 22084*
CC1CCCN(CCOCCOc2ccc(Cl)cc2Br)C1 (stereo not given) | 1 | -9 | 1 | -3 | 21666*
COc1ccc(CCC(=O)N2CCN(C3CCCCC3)CC2)cc1 | 0 | -1 | 0 | 8 | 20796*
CCOC(=O)c1sc2nc(CC(=O)OC)nc(NCc3ccc(F)cc3)c2c1C | -3 | -3 | -3 | -1 | 16799*
Cn1nc(SCc2ccccc2)c(=O)n(C(c2ccccc2)c2ccccc2)c1=O | -15 | -8 | -1 | -5 | 4361
O=C(O)/C=C/C(=O)NNC(=O)c1ccccc1Br | 6 | -16 | 5 | 1 | 20690*
CCOC(=O)c1c2c3c(cccc3n(C)c1=O)C(=O)c1ccccc1-2 | 40* | -9 | 26 | 21 | 2922
CC(=O)NC(CSC(CC(=O)c1ccco1)c1ccc(C)cc1)C(=O)O (stereo not given) | -2 | -2 | 0 | 249* | 4338
CCC(C)NC(=O)COc1ccc(Br)c(C)c1 (stereo not given) | -3 | -4 | -1 | -2 | 20456*
O=C(C1=COCCO1)N1CCN(c2nc3ccc([N+](=O)[O-])cc3s2)CC1 | 7 | 1 | 2 | 2 | 5927
Cc1ccc(OCC(=O)NNC(=O)CCC(=O)NCc2ccccc2)cc1 | 1 | -1 | 1 | -1 | 22071*
COc1ccc(N2CCC(CNC(=O)Nc3ccccc3)C2)cc1 (stereo not given) | -22 | -13 | 6 | -4 | 19305*
CCOC(=O)c1cc(N)cc([N+](=O)[O-])c1 | -8 | -2 | -1 | 1 | 2374
COc1cccc(CNC(=O)CN2C(=O)CCSc3ccc(S(=O)(=O)N4CCCC4)cc32)c1 | 0 | 0 | 2 | -2 | 4127
COc1ccc(CNc2nc3c(c(=O)n(Cc4ccc(Cl)cc4)c(=O)n3C)n2C)cc1 | 4 | -3 | 0 | 0 | 16319*
CC(C)Oc1cccc(C(=O)NC(=S)Nc2ccc(Cl)c(C(=O)O)c2)c1 | 1 | -2 | -1 | -2 | 23433*
O=C(Nc1ccc(F)c(F)c1)C1CCCN(S(=O)(=O)c2cnc[nH]2)C1 (stereo not given) | -6 | 2 | -1 | 6 | 5627
CC1(C(=O)NCCC#N)CCN1C(=O)Cc1ccc(-c2ccccc2)cc1 (stereo not given) | 0 | -11 | 0 | nt | 3988
COc1cccc(NC(=O)c2oc3ccccc3c2NC(C)=O)c1 | 9 | 0 | 1 | 1 | 7481
COc1ccccc1Cc1c(-c2ccc(OC)c(OC)c2)nc2cc(C)c(Br)c(C)n12 | -1 | -16 | 2 | nt | 4221
O=C(CN1C(=O)NC(Cc2c[nH]c3ccccc23)C1=O)NC1CCCCC1 (stereo not given) | -8 | -6 | -1 | 5 | 3150
COC(=O)C1=C(C)Nc2sc(C(N)=O)c(N)c2C1c1ccncc1 (stereo not given) | -4 | -2 | 0 | 1 | 1985
CN1CCN(S(=O)(=O)Cc2ccc(Cl)cc2)CC1 | 36* | ? | 5 | 3 | 3510
